Drawing on PubChem BioAssay (NCI), this text covers growth inhibition for 8 molecules.

This assay in a line: NCI Yeast Anticancer Drug Screen. Data for the rad14 strain (AID 159).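 Further: 0% = growth of vehicle-treated control cultures.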 To be noted: S. cerevisiae rad14 strain growth inhibition, hits give high values. As to the method: Growth inhibition of yeast strains with defined genetic alterations is measured as a screen for potential anti-cancer activity. Selected strains with alterations in DNA damage repair or cell cycle control were exposed to compounds and growth inhibition was measured relative to vehicle treated controls. The strain used in this assay is rad14

The panel holds about 79,000 compounds, 15% with a hit somewhere; the sample as a whole holds those more often. Unmarked numbers belong to inactive results. Calls of active or inactive are those of the source. No stated cut-off is given here; in the data, active means growth inhibition above about 70%; inactive means the rest.

Regarding `Cc1ccc2ccc(O)cc2c1`, the growth inhibition was -18% (at 1.2 µM); -20% (at 3.7 µM); -23% (at 11.0 µM); -25% (at 33.0 µM); 56% (at 100.0 µM).

On to `Cn1c2ccccc2c(=O)c2cc(NC(=O)CCCCC(=O)Nc3ccc4c(c3)c(=O)c3ccccc3n4C)ccc21`, for which the growth inhibition was -1% (at 1.2 µM); 3% (at 3.7 µM); 3% (at 11.0 µM); 17% (at 33.0 µM); 58% (at 100.0 µM).

Take `COc1ccc(-c2cn(-c3ccc(I)cc3)c3ncnc(N)c23)cc1`: the growth inhibition was -5% (at 1.2 µM); -8% (at 3.7 µM); -12% (at 11.0 µM); -8% (at 33.0 µM); -1% (at 100.0 µM).

With `O=Nc1cccnc1N=O`, the growth inhibition (at 1.2 µM) was 11%; the growth inhibition (at 3.7 µM) was 36%; the growth inhibition (at 11.0 µM) is 99% (active); the growth inhibition (at 33.0 µM) is 99% (active); the growth inhibition (at 100.0 µM) is 99% (active).

On to `O=CNc1ccc2c(c1)C(=O)c1ccccc1-2`, for which the growth inhibition (at 1.2 µM) is 5%; the growth inhibition (at 3.7 µM) was 9%; the growth inhibition (at 11.0 µM) is 14%; the growth inhibition (at 33.0 µM) was 46%; the growth inhibition (at 100.0 µM) was 96% (active).

For `O=C1c2ccccc2C(=O)c2c(NC3CCCCC3)ccc(Nc3ccc(S(=O)(=O)O)cc3)c21`, the growth inhibition by setting is: (at 1.2 µM) 2%; (at 3.7 µM) -4%; (at 11.0 µM) 2%; (at 33.0 µM) 48%; (at 100.0 µM) 71% (active).

As for `CCCC/C=C/C(CC)(C(=O)OCC)C(=O)OCC`, the growth inhibition by setting is: (at 1.2 µM) -2%; (at 3.7 µM) -5%; (at 11.0 µM) -2%; (at 33.0 µM) -1%; (at 100.0 µM) 1%.

Consider `Cn1c(=O)c2ccccc2c2ccccc21`, for which the growth inhibition by setting is: (at 1.2 µM) 0%; (at 3.7 µM) 2%; (at 11.0 µM) 15%; (at 33.0 µM) 39%; (at 100.0 µM) 63%.
